# Screening data from PubChem.
# This is one part of a sample in which hits are shown more often than they occur.
# ALOX15B inhib: blocks human 15-lipoxygenase 2 activity. purified 15hLO-2, xylenol orange hydroperoxide absorbance. O15296. Potency, µM (highest dose often 57.1 µM), inactives show top-dose activity change, negative = inhibition, hits mostly inhibitors. actives 0.56% (n = 110,000); note: nearly all actives have a fitted effect of over 60% in size
# Target sequence (O15296 whole entry, looked up): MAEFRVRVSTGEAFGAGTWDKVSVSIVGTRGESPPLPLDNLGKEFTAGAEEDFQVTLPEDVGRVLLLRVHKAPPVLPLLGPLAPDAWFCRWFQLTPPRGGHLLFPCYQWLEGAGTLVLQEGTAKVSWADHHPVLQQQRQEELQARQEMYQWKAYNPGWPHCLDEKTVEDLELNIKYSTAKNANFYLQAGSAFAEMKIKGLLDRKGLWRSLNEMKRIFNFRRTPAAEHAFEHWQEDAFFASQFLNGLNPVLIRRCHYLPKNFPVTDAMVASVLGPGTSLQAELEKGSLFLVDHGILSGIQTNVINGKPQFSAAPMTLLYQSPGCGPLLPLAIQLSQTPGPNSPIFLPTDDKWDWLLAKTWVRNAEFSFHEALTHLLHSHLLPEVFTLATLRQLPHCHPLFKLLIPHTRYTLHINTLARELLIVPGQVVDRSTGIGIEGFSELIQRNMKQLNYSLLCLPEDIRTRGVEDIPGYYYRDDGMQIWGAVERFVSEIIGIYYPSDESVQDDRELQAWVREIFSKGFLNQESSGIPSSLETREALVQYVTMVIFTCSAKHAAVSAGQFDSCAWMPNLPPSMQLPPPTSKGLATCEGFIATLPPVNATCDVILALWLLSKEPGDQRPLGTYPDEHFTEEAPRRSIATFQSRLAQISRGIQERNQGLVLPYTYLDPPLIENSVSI
#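 Enzyme 50 nM, AA 45 uM, 25 mM Hepes pH 7.5 + 0.01% Triton X-100; cpd preinc 15 min RT, rxn 90 min RT; stop/detect with 200 uM XO + 300 uM Fe(II) in 50 mM H2SO4, 30 min; A573/A405.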
# ALOX12 inhib: 12-hLO (ALOX12) enzyme inhibition; P18054; purified 12-hLO, xylenol orange hydroperoxide absorbance; Potency, µM (series often up to 57.1 µM), for the others: top-dose activity change, negative = inhibition, hits mostly inhibitors; actives 0.12% (n = 150,000); AID 1452; note: nearly all actives have a fitted effect of over 55% in size
#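 Purified human 12hLO (150 nM), preincubated 15 min with compound, then 40 uM arachidonic acid for 30 min, room temperature, Hepes pH 7.0 with 0.01% Triton X-100. Hydroperoxide detected by ferrous iron/xylenol orange; 573/405 nm absorbance ratio gives reaction progress.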
# Numbers without * were called inactive; ? = inconclusive; / = not tested or not shown; [ ] = dose if it differs, or a comment. Calls come from the whole dose curve; as a rule, active = well fitted curve in the direction sought with a large enough effect; inconclusive = small, poorly fitted or top-dose-only effect, or another doubt; inactive = no such curve, though single readings can be large; an effect the other way counts as inactive or inconclusive. % is set by controls: 0 for no effect and ±100 for the full control effect; potency is the fitted concentration of half-maximal effect.
SMILES,ALOX15B inhib,ALOX12 inhib
S=C(NCCSCc1ccc(Cl)cc1Cl)Nc1ccccc1,?,25µM*
Cc1oc2c(c1C(=O)c1ccc(Cl)cc1)C(=O)C(=O)c1ccccc1-2,?,-5%
CCN(CC)CC#CCC(O)(c1ccccc1)C1CCCC1 (stereo not given),/,10%
O=C(NC(=S)Nc1ccc(S(=O)(=O)N2CCCCC2)cc1)c1cccs1,/,4%
COc1ccc(N2CSC3=C(C#N)C(c4cccc(OC)c4OC)CC(=O)N3C2)cc1 (stereo not given),13µM*,-26%
C[C@H](NC(=O)/C(C#N)=C/c1ccc(O)c(O)c1)c1ccccc1,?,20µM*
Cc1cc(C)n2c(=S)[nH]nc2n1,6.3µM*,?
O=C1N/C(=C/c2ccc(N3CCOCC3)cc2)C(=O)N1Cc1ccc(F)cc1,?,-6%
O=C1C2CCC(C2)[C@@H]2CCCCN12 (stereo not given in full),3%[0.0915 µM],1%[0.00818 µM]
O=C(NC1CCCCC1)C(c1ccncc1)N(Cc1ccc2c(c1)OCO2)C(=O)c1cnsn1 (stereo not given),/,-15%
COc1ccc(C(=O)N/N=C/c2cccc3cccnc23)cc1,50%,2%
S=C(Nc1ccccc1)Nc1ccc(OCc2ccc(Cl)cc2Cl)cc1,-22%[11.4 µM],-10%
N#C/C(=C/c1ccc(N2CCOCC2)o1)c1ccc(Cl)cc1,10µM*,?
Oc1c(C(Nc2nc3ccccc3s2)c2ccco2)ccc2cccnc12 (stereo not given),22%,-14%
CCc1nnc(NS(=O)(=O)c2ccc(NC(=S)NC(=O)/C=C/c3ccc(C(C)C)cc3)cc2)s1,25µM*,16µM*
CC(=O)N1CCN(c2ccc(NC(=O)c3ccc(C)cc3)cc2)CC1,1%,-4%
O=C(O)COc1ccc(/C=N/NC(=O)C2CCCN2S(=O)(=O)c2ccc(Cl)cc2)cc1 (stereo not given),1%,-5%
CCCCOC(=O)C1[C@H]2C(=O)N(Cc3cccs3)C[C@]23C=C[C@H]1O3 (stereo not given in full),-5%,-5%
O=C(Cn1nc([N+](=O)[O-])nc1Br)NC(c1ccccc1)c1ccccc1,/,0%
CC1=NOC(=O)/C1=C\c1ccc(-c2cccc(Cl)c2)o1,2.5µM*,-26%
CCCOc1c(Br)cc(/C=N/O)cc1OC,11%,-6%
CC(=O)Nc1ccc(OC(=O)c2cc3ccccc3oc2=O)cc1,-1%,4%
COc1ccc(OC)c(CN(CCN2CCOCC2)C(=O)Nc2cccc(Cl)c2)c1,/,2%
CCn1c(C(=O)N2CCC(C(=O)N3CCN(c4ccccn4)CC3)CC2)cc2sccc21,0%,0%
O=C1CC(Nc2ccc(N3CCOCC3)cc2)C(=O)N1c1cccc(C(F)(F)F)c1 (stereo not given),20µM*,?
SMILES,ALOX15B inhib,ALOX12 inhib
c1ccc(Nc2nc(-c3cccs3)cs2)nc1,/,-10%
CCOc1ccc2c(c1)C(C)=CC(C)(C)N2,13µM*,?
Cc1cc(C)nc(SCc2nc3nc(C)cc(C)n3c2Br)n1,4%,-8%
O=C1/C(=C/c2ccc(N3CCOCC3)o2)SC(=Nc2ccccc2)N1CCc1c[nH]c2ccccc12,4µM*,?
CC(C)n1cc(/C=C2/SC(=O)N(CC(=O)N3CCCC3)C2=O)c2ccccc21,0%,4%
CC(C)(C)c1nn(-c2ccccc2)c2[nH]c(=O)c(CNc3ccc4c(c3)OCCO4)cc12,-6%,-11%
Cc1c(C(=O)NC(=S)Nc2ccc(NC(=O)c3cccs3)cc2)oc2ccccc12,7.9µM*,?
COc1ccc(C(C)NC(=O)c2ccc(Br)cc2)cc1OC (stereo not given),/,4%
Cc1ccccc1C(=O)NC(=S)Nc1sc2c(c1C#N)CCC(C)C2 (stereo not given),25µM*,?
Cc1ccc(C(=O)c2c(C)oc3c2C(=O)C(=O)c2ccccc2-3)cc1,25µM*,?
CCCCCCCCCCCNC(=O)c1ccoc1C,/,7%
COc1cccc(N2C(=O)CC(c3c[nH]c4ccccc34)C2=O)c1 (stereo not given),-8%,-1%
Cc1ccc(/C=C2\SC(=S)N(CC(=O)Nc3ncc(Cc4ccccc4Cl)s3)C2=O)cc1,13µM*,-3%
COCc1nnc(NS(=O)(=O)c2ccc([N+](=O)[O-])cc2)s1,-9%,-7%
CCCCn1nc2cc(C(=O)NCc3cc(C(F)(F)F)cc(C(F)(F)F)c3)ccc2c1OCC,-11%[11.4 µM],-3%
CCc1ccc2c(c1)C(C)=CC(C)(C)N2,?,-14%
CCN(CC)S(=O)(=O)c1cc(C(=O)OC)ccc1Cl,2%,-7%
COc1ccc(OC)c(NC(=O)Nc2ccccc2C)c1,9%,-1%
CC1=CC(C)(C)Nc2ccc(OC(=O)CN3C(=O)c4cccc5cccc(c45)C3=O)cc21,13µM*,-7%
CCn1ncc(/C=C/C(=O)C2CC2)c1C,/,1%
COc1ccc(/C=C2\CCCC3C2=NC(=S)NC3c2ccc(OC)cc2)cc1 (stereo not given),/,14µM*
COc1cc2c(cc1OC)C(=O)N(C)CC2,-5%,2%
Cc1ccc(C(=O)/C=C\Nc2ccc(C)c(C)c2)cc1,/,-19%
Cc1cccc2c1N(CCCOc1ccccc1)C(=O)C2=O,-28%,-21%
N[C@H](C(=O)O)c1nn[nH]n1,18%,-3%
SMILES,ALOX15B inhib,ALOX12 inhib
S=C(NCCc1ccccc1)Nc1ccc(Cl)cc1Cl,25µM*,?
Cc1ccc(/C=C2/SC(=S)N(CC(=O)Nc3ncc(Cc4ccc(C)cc4)s3)C2=O)cc1,?,8%
CN(C)c1ccc(N=c2sc3ccccc3n2C)cc1,7.9µM*,-6%
Nc1ccc(O)cc1C(=O)OCC(=O)C12CC3CC(CC(C3)C1)C2,5µM*,?
CCOC(=O)C(=CNc1ccc(NC2=NCC(C)S2)cc1)C(=O)OCC (stereo not given),/,-1%
O=C1C=CC(=O)C2=C1C1c3ccccc3C2c2ccccc21,2µM*,?
Cc1ccc(N/C=C/C(=O)c2ccc(C)cc2)cc1,0%,2µM*
CC1=CC(C#N)(C#N)C(C#N)(C#N)C(c2ccccc2)N1 (stereo not given),-3%,-7%
CCN(CC)C(=O)N1CCN(S(=O)(=O)c2ccc(C)c(C)c2)CC1,2%,-3%
O=C(Nc1ccc(Cl)cc1Cl)C1CCC(=O)N1Cc1ccccc1Cl (stereo not given),0%,-6%
COC(=O)c1ccccc1NC(=O)CSc1nnc(C(CO)NC(=O)c2ccccc2)n1C (stereo not given),1%,1%
CC1CCN(C(=O)N2c3ccccc3Sc3ccccc32)CC1,6%,-6%
C=CC1=C(C)C2=NC1=CC1=NC(=CC3=NC(=CC4=NC(=C2)C(C)=C4CCC(=O)O)C(CCC(=O)O)=C3C)C(C=C)=C1C.[Zn],13µM*,?
CC1(C)Cc2[nH]c(=S)c(C#N)cc2CO1,16µM*,?
CCOc1cc(/C=N/O)cc(Cl)c1OC,1%,-2%
Cc1nn(-c2ccc(S(=O)(=O)O)cc2)c(O)c1N=Nc1ccc(-c2ccc(N=Nc3ccc4c(S(=O)(=O)O)cc(S(=O)(=O)O)c(N)c4c3O)c(O)c2)cc1O.[Cu].[Cu],37%[11.4 µM],-21%[11.4 µM]
CCNC(=S)Nc1ccc(Cl)cc1Cl,/,0%
Cc1ccc(CNc2ccc(N3CCOCC3)cc2)s1,16µM*,?
CCCCOc1ccc(Cl)cc1CSc1nnc(CC)n1N,9%[2.29 µM],4%
Oc1c(C(c2ccco2)N2CCOCC2)sc2ncnn12 (stereo not given),6%,1%
